Shown are actives, neighbours in structure and some others; about 0.81% of the full set was active somewhere.
RE007 growth inh = qHTS Assay for Inhibitors of the HIV-1 protein Vpr. actives 0.21% (n = 360,000). S. pombe RE007 Vpr strain, BacTiter-Glo ATP luminescence, 24 h. Potency, µM (top dose mostly 92.2 µM), without a hit: top-dose activity change, negative = less growth, usual class: inhibitors; active means well fitted falling curve with a large enough effect; inconclusive means small, poorly fitted or top-dose-only effect; inactive means no such curve, though single readings can be large or run the other way; further: on the % scale 0 is the no-effect control and ±100 the full control effect; nearly all actives have a fitted effect of over 50% in size
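Fission yeast RE007 carrying one integrated HIV-1 vpr copy, seeded at OD 0.01 in PMG+AL medium with 23 nL pinned compound. Grown 24 h at 30 degrees; viability read by BacTiter-Glo luminescence after 5 min.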
SARS PLpro yeast = qHTS of Yeast-based Assay for SARS-CoV PLP. S. cerevisiae expressing SARS-CoV PLpro, growth rescue. Potency, µM (doses to about 32.9 µM), for inactives: at the top dose activity, positive = growth rescue, usual class: activators. actives 0.19% (n = 330,000). AID 485353, 2010; calls by dose curve; further: 0% is about no effect; nearly all actives have a fitted effect of over 55% in size
AMA1-RON2 inh = qHTS for Inhibitors of AMA1-RON; Towards Development of Antimalarial Drug Lead: Primary Screen. Plasmodium falciparum AMA1 (3D7) - RON2 peptide interaction. AlphaScreen AMA1-biotinylated RON2 peptide binding. Potency, µM (top dose mostly 58.2 µM), inactives show at the highest dose activity change, negative = inhibition, hits mostly inhibitors. actives 0.2% (n = 360,000). AID 720542, 2013;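 further: 0% = vehicle wells and -100% = peptide control; nearly all actives have a fitted effect of over 45% in size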
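AMA1 (3D7) with his tag at 25 nM final met compounds first, then biotinylated RON2 peptide at 25 nM; detection used donor plus acceptor beads, 10 µg/mL apiece, read by AlphaScreen after 30 min at room temperature.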
TbPYK inhibitor = qHTS of Trypanosoma Brucei Inhibitors; pyruvate kinase (Trypanosoma brucei), Q57TT1; TbPYK enzyme, Kinase-Glo Plus ATP luminescence, 45 min; Potency, µM (top dose mostly 76.8 µM), inactives show top-dose activity, negative = inhibition, most hits filed as inhibitors; actives 0.12% (n = 410,000); AID 624173, 2012; further: on the % scale 0 is the no-effect control and ±100 the full control effect; nearly all actives have a fitted effect of over 50% in size
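ADP (130 uM final) triggers the TbPYK reaction after compound addition; incubation is 45 min at room temperature. Kinase-Glo Plus is then added and luminescence imaged. Normalized data are fitted to concentration-effect curves.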
LmPK inhibitor = qHTS Assay for Inhibitors of Leishmania Mexicana Pyruvate Kinase (LmPK). purified LmPK, Kinase-Glo ATP luminescence, 1 h. actives 0.37% (n = 290,000). AID 1721, 2009. Potency, µM (titrated, usually from 57.5 µM), for the others: top-dose activity change, negative = inhibition, actives largely listed as inhibitors. Q27686; further: on the % scale 0 is the no-effect control and ±100 the full control effect
Target sequence (Q27686 whole entry, looked up): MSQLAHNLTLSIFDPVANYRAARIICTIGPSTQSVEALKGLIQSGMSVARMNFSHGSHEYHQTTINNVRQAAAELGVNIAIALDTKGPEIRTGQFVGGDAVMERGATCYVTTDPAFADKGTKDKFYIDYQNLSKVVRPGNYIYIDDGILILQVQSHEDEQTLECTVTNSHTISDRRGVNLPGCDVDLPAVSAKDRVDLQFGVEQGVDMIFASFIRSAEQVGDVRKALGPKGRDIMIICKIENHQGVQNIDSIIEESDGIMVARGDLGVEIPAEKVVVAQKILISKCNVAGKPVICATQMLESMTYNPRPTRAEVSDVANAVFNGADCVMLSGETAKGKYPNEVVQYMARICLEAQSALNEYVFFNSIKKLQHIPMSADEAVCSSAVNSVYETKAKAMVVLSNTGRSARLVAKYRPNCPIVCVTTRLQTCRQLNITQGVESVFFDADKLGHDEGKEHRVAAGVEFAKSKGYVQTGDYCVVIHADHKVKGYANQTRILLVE
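ATP generated from ADP (0.1 mM) and PEP (0.5 mM) by 0.1 nM LmPK over 1 h at room temperature (pH 7.2 imidazole buffer) was detected by coupled luciferase luminescence. Values were normalized to uninhibited and no-enzyme wells.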
* = called active by the depositor; ? = inconclusive; . = no result given; [ ] = dose if it differs, or a comment. Unless noted, the call rests on the fitted dose curve; in most records, active means well fitted curve in the direction sought with a large enough effect; inconclusive means small, poorly fitted or top-dose-only effect, or another doubt; inactive means no such curve, though single readings can be large; an effect the other way counts as inactive or inconclusive. Potency means the concentration at half of the fitted maximal effect.

SMILES | RE007 growth inh | SARS PLpro yeast | AMA1-RON2 inh | TbPYK inhibitor | LmPK inhibitor
COc1ccc(-c2csc(NC(=O)C3=COCCO3)n2)c(OC)c1 | ? | -3% | -15% | 6% | .
CCOc1ccccc1N(C)C(=O)c1c2c(nc3ccccc13)C(=O)N(C1CCCCC1)C2 | . | . | . | -6% | .
C(=C\c1ccco1)/c1nc2ccccc2[nH]1 | -26% | -4% | -6% | -20% | ?
O=C1c2cccc3cccc(c23)C(=O)N1CCCc1n[nH]c(=S)n1-c1ccccc1 | 1% | 0% | 34% | 7.1µM* | -5%
O=C(O)CNC(=O)CC1S/C(=N/N=C2\CSC(=O)N2)NC1=O (configuration not stated) | 10% | 5% | 40µM* | -2% | 27%
COc1ccc2nc3cc(Cl)ccc3c(Nc3cc(C(C)C)c(O)cc3C)c2c1 | -12% | -6% | 16µM* | 2% | 2%
O=Nc1c(O)n(Cc2ccc(Cl)cc2Cl)c2ccccc12 | 22µM* | -40% | 11% | -2% | -1%
CC(=O)N1CCC[C@@]2(CCN(Cc3cc(C(F)(F)F)cc(C(F)(F)F)c3)C2)C1 | . | . | . | 1% | .
COc1ccc(N2CCN(C(=O)Cc3ccc(C)cc3)CC2)cc1 | 6% | -14% | -12% | -2% | 0%
CC(=O)Oc1ccc(C2(c3ccc(OC(C)=O)cc3)Oc3ccccc3NC2=O)cc1 | . | . | . | -5% | .
CCN(CC)c1ccc(/C=N/OCC(=O)N2CCCc3ccccc32)cc1 | 3% | -19% | 28µM* | 1% | 3%
CCOC(=O)c1c(C)[nH]c(C2=NNC(=NC3CC3)SC2)c1C | -15% | 0% | 88% | 7.9µM* | -22%
CC(C)(C)c1ccc(C(=O)NNC(=S)NCC2CCCO2)cc1 (configuration not stated) | 13% | 26% | 47% | -10% | 0%
Fc1cccc(CNc2ncnc3ccc(-c4cccnc4)cc23)c1 | . | -3% | . | . | .
S=c1[nH]nc(-c2ccccc2)n1C1C=CCCC1 (configuration not stated) | 5% | 25% | 60% | 8.9µM* | 2.5µM*
CC(=O)Oc1cc(C(=O)OCC(=O)NC23CC4CC(CC(C4)C2)C3)cc(OC(C)=O)c1OC(C)=O | -12% | . | 20µM* | -15% | .
COc1ccccc1N=Nc1nc(-c2ccccc2)c(-c2ccccc2)[nH]1 | 1% | 1% | 35µM* | -4% | -3%
O=C1c2ccccc2C(=Cc2cccnc2)c2ccccc21 | -4% | . | 15% | 5% | .
O=C(Nc1ccc(Cl)cc1)C(Cl)C(=O)c1ccccc1 (configuration not stated) | 11µM* | -17% | 2% | ? | -1%
CCOC(=O)Cc1ccc(NC(=O)NC(C)c2c(-n3cccc3)sc(C)c2C)cc1 (configuration not stated) | . | . | . | -1% | .
COc1ccc(N2CCN(C(=O)Cc3ccc(Cl)cc3)CC2)cc1 | 9% | -5% | 18µM* | 0% | -1%
O=C1C(=O)c2ccccc2-c2ccccc21 | ? | -54% | -20% | 0% | -5%
Cc1cccc(NC(=S)NC(=O)/C=C/c2ccco2)c1 | -27% | -1% | 14% | -2% | -1%
CC1=C/C(=C(/c2cc(C)c(O)c(Br)c2)c2ccccc2S(=O)(=O)O)C=C(Br)C1=O | ? | 6% | ? | ? | 20µM*
CC1=C(c2ccc(NN=C(C#N)C#N)cc2)NNC(=O)C1 | . | . | . | 1% | .
SMILES | RE007 growth inh | SARS PLpro yeast | AMA1-RON2 inh | TbPYK inhibitor | LmPK inhibitor
CC(C)Oc1cccc(NC(=O)c2ccccc2C(F)(F)F)c1 | . | . | . | 2%[157 µM] | .
Cn1cc(C(=O)c2ccccc2)cc1-c1nc2ccccc2n1C | -3% | -17% | -4% | -2% | 5%
C=C1/C(=C/C=C2\CCCC3(C)[C@@H]([C@H](C)/C=C/C=C/C(O)(CC)CC)CC[C@@H]23)C[C@@H](O)C[C@@H]1O (some centres not stated) | . | . | . | -1% | .
Cn1c(=NC(=O)c2ccc(F)cc2)sc2cc(Br)ccc21 | . | . | . | -2%[15.4 µM] | .
CN(CC/C=C1/c2ccccc2CSc2ccccc21)CCCO | 7% | 9% | 17% | -3% | 1%
O=[N+]([O-])c1ccc(C=Nc2ccccc2)cc1 | 6%[18.4 µM] | . | -16% | -4% | .
Cc1ccc(NC(=S)NCC23C=CC(O2)C2C(=O)N(c4ccc(C)cc4)C(=O)C23)cc1 (configuration not stated) | 8.9µM* | -85% | 7% | -13% | 2%
O=C(O)/C=C/C(=O)Nc1ccccc1C(=O)OCC(=O)c1ccc2c(c1)OCCO2 | 16% | -2% | 6% | -6% | -22%
COc1ccc(N=Nc2nc(-c3ccccc3)c(-c3ccccc3)[nH]2)cc1 | 24% | -32% | ? | -9% | 0%
COc1cc(/C=N/N(C)c2ccccc2)ccc1O | 3% | -5% | -20% | -10% | 1%
CC(C)c1cc2c(c(O)c1O)[C@@]13CCCC(C)(C)C1CC2OC3=O (some centres not stated) | -11% | -5% | -3% | ? | 16µM*
c1c2c(cc3sc(N4CCOCC4)nc13)OCO2 | ? | -7% | -20% | ? | 16µM*
O=C(N/N=C/c1c(O)n(CCC2=CCCCC2)c(=S)[nH]c1=O)c1ccccc1 | 10% | 11µM* | 34% | -5% | 2%
CCOC(=O)N1CCN(CCC(=O)c2ccc(Cl)cc2)CC1 | 32µM* | -15% | 3% | -8% | -1%
CCSC1(SCC)N=C(N)C2(C#N)C(c3ccccc3)NC(C)=C(C)C12C#N (configuration not stated) | 56µM* | -1% | -4% | -3% | 2%
NC(=O)c1ccc[n+]([C@H]2O[C@@H](COP(=O)([O-])OP(=O)(O)OC[C@H]3O[C@@H](n4cnc5c(N)ncnc54)[C@H](O)[C@@H]3O)[C@H](O)[C@@H]2O)c1 | 5µM* | -4% | 21% | -9% | .
CCCCn1c(-c2csc3ccccc23)n[nH]c1=S | 5% | ? | 48% | 16µM* | 14µM*
CSc1ccccc1NC(=O)Nc1ccccc1 | -19% | -17% | 5% | -3% | ?
Cn1c(=O)[nH]c(=O)c2c1[nH]c(=S)n2Cc1ccc(Cl)cc1 | . | 1% | 34% | 5.6µM* | ?
CC(=O)c1ccc(OCCCC(=O)Nc2ccc(S(=O)(=O)N3CCOCC3)cc2)cc1 | -3% | 11µM* | -13% | -1% | .
O=C1CC=C2C3CC4N(CCC45c4cc(O)c(O)cc4N1C25)CC3=CCBr (configuration not stated) | -5% | . | ? | 2.8µM* | .
CCn1c2ccccc2c2cc(CN3CCN(Cc4cc(OC)ccc4O)CC3)ccc21 | -20% | 8% | 13µM* | -12% | -7%
CCOc1ccc(NC(=O)Nc2ccccc2SC)cc1 | -7% | -1% | -2% | -9% | 7.9µM*
Cc1ccc2c(c1)C1C=CCC1C(C(=O)O)N2 (configuration not stated) | . | -13% | . | . | -8%
Cc1ccc(-n2sc3cc(F)ccc3c2=O)c(C)c1 | 11µM* | . | 0% | 10µM* | .
COc1cc2ccc(C(C)=NNC(N)=S)cc2cc1OC | 0% | . | 124% | -9% | .
COc1ccc(NC(=O)CSC2=Nc3ccccc3C3=NC(CCC(=O)NC4CCCCC4)C(=O)N23)cc1Cl (configuration not stated) | . | . | . | 3% | .
